Compound activity: PubChem, National Center for Advancing Translational Sciences (NCATS)
This is a sample that favours compounds with a hit; in the whole collection about 7.5% have one here.
HCMV inh: qHTS Assay for inhibitors of the human cytomegalovirus (HCMV). activity change, negative = inhibition, % at 57.5 µM. AID 1259415, 2018. 410,000 compounds, 4.5% hits. HFF cells, HCMV-luciferase reporter, 72 h; active compounds read low; in the data active = activity change below about -60%; inconclusive = no clear call, values can overlap the other calls; inactive = above about -39%
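Human foreskin fibroblasts infected with luciferase-reporter HCMV at MOI 1 PFU/cell, compounds at two doses. Luciferase measured 72 h post infection; normalized to buffer-only basal and Salinomycin (10uM) controls.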
FMDV antiviral: High Throughput Screening for Foot and Mouth Disease Virus Antivirals | Potency, µM (series often up to 57.9 µM), without a hit: at the highest dose activity change, negative = inhibition, usual class: inhibitors | 410,000 compounds, 1.2% hits | FMDV antiviral cell-based qHTS | AID 1159524, 2015; calls by dose curve; tested in HEK293T cells; also: read-out not given here; potency is read from the fitted curve at half-maximal effect; nearly all actives have a fitted effect of over 45% in size
Vaccinia Venus: qHTS for Stage-Specific Inhibitors of Vaccinia Orthopoxvirus: Venus Reporter Primary qHTS; Vaccinia virus Venus reporter expression, fluorescence; 330,000 compounds, 0.46% hits; Potency, µM (series often up to 36.5 µM), for inactives: at the highest dose activity change, negative = inhibition, usual class: inhibitors; AID 720580, 2013; calls by dose curve; tested in A549 cells; also: potency is read from the fitted curve at half-maximal effect; nearly all actives have a fitted effect of over 30% in size
FBPA Giardia inh: qHTS Assay for Inhibitors of Fructose-1,6-bisphosphate Aldolase from Giardia Lamblia | AID 2451, 2010 | purified Giardia FBPA | Potency, µM (doses to about 59.6 µM), inactives show top-dose activity, negative = inhibition, hits mostly inhibitors | 290,000 compounds, 0.71% hits | A8B2U2; also: potency is read from the fitted curve at half-maximal effect; nearly all actives have a fitted effect of over 55% in size
Target sequence (A8B2U2 whole entry, looked up): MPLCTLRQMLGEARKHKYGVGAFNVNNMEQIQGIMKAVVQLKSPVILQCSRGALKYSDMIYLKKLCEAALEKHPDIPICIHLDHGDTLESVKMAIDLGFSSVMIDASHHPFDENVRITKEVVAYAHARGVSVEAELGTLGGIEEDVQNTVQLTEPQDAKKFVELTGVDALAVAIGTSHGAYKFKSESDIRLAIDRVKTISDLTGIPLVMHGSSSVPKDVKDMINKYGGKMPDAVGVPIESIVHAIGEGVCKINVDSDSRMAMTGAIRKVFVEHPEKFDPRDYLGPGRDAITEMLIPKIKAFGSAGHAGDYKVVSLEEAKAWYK
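40 nM FBPA preincubated 10 min at RT with compound (up to 57.5 uM final), then substrate plus GAPDH/TPI/NAD/arsenate coupling and diaphorase/resazurin added. Fluorescence read after 20 min at RT, 525/598 nm.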
Vaccinia mCherry: qHTS for Stage-Specific Inhibitors of Vaccinia Orthopoxvirus: mCherry Reporter Primary qHTS; Vaccinia virus mCherry reporter infection, fluorescence; AID 720579, 2013; Potency, µM (top dose mostly 36.5 µM), without a hit: at the highest dose activity change, negative = inhibition, hits mostly inhibitors; 310,000 compounds, 0.63% hits; calls by dose curve; tested in A549 cells; also: potency is read from the fitted curve at half-maximal effect; nearly all actives have a fitted effect of over 35% in size
HCV inh: qHTS Assay for Inhibitors of Hepatitis C Virus (HCV); AID 651820, 2012; Huh7.5.1 HCVcc-Cre infection, luciferase reporter, 44 h; Potency, µM (series often up to 41.8 µM), for inactives: at the top dose activity change, negative = inhibition, actives largely listed as inhibitors; 340,000 compounds, 3.4% hits; also: potency is read from the fitted curve at half-maximal effect
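A cell-based infection assay in which seeded cells (1,000 per well) receive test compound after 4 h, are inoculated with HCVcc-Cre at approximately 0.5 moi, and are incubated 44 h before luminescence detection.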
Starred values were filed as active, the others as inactive; ! = repeats disagree; [ ] = remark or other dose. Unless noted, calls follow the shape of the dose curve; as a rule, active = well fitted curve in the direction sought with a large enough effect; inconclusive = small, poorly fitted or top-dose-only effect, or another doubt; inactive = no such curve, though single readings can be large; an effect the other way counts as inactive or inconclusive. % is scaled to controls: 0 for no effect and ±100 for the full control effect.

`COc1ccccc1CNCC(=O)Nc1cc(S(=O)(=O)N2CCCCCC2)ccc1Cl` gave HCMV inh -23.0, FMDV antiviral inconclusive, Vaccinia Venus 0.9%, FBPA Giardia inh inconclusive, Vaccinia mCherry 3.1% and HCV inh inconclusive.
`NCCCNCCSP(=O)(O)O` gave FBPA Giardia inh 2.3%.
For C=C(Br)COC(c1ccco1)[C@H](Cc1ccccc1)NC(=O)OC(C)(C)C (stereo not given in full) the results were Vaccinia Venus -22.6% and Vaccinia mCherry -9.2%.
For COc1ccc(NC(=O)Nc2ccc(C)cc2OC(F)F)cc1OC the results were HCMV inh -1.9, FMDV antiviral -15.0%, FBPA Giardia inh -1.3% and HCV inh 6.31µM*.
For COc1ccc(CCNC(=O)c2ccc3c(Cl)c4c(nc3c2)CCCC4)c(OC)c1 the results were HCMV inh -94.1*, FMDV antiviral inconclusive, Vaccinia Venus -11.2% and Vaccinia mCherry -16.1%.
For COc1cc2[nH]c3c(N4CCN(c5ccccn5)CC4)ncnc3c2cc1OC the results were FMDV antiviral 17.8µM*, Vaccinia Venus inconclusive, FBPA Giardia inh -5.4%, Vaccinia mCherry inconclusive and HCV inh 6.31µM*.
Screening Cc1nnsc1C(=O)Oc1ccc(Cl)cc1 returned HCMV inh 4.1, FMDV antiviral 3.0%, Vaccinia Venus -0.9% and Vaccinia mCherry -1.1%.
For O=C1CC2(CCN(C(=O)c3cccc([N+](=O)[O-])c3)CC2)Oc2ccccc21 the results were HCMV inh -17.5, FMDV antiviral -16.5%, Vaccinia Venus -14.9%, Vaccinia mCherry -20.7% and HCV inh 15.0%.
Screening CC1(c2nnc(-c3ccncc3)o2)CC(c2ccc(Cl)cc2)=NO1 (stereo not given) returned HCMV inh -27.0, FMDV antiviral inconclusive, Vaccinia Venus -27.2%, Vaccinia mCherry inconclusive and HCV inh 11.2µM*.
`Cc1ccc(S(=O)(=O)n2nc(C)c(S(=O)(=O)N3CCC(C)CC3)c2C)cc1` gave HCMV inh 10.6, FMDV antiviral 21.6%, Vaccinia Venus -6.5% and Vaccinia mCherry 10.1%.
Screening CCCn1ncc(CN2CCC(C(=O)Nc3cccc(-c4cccc(F)c4)c3)CC2)c1C returned HCMV inh -65.3*, FMDV antiviral -12.3%, Vaccinia Venus inconclusive, FBPA Giardia inh 3.4%, Vaccinia mCherry inconclusive and HCV inh inconclusive.
For Cc1ccccc1NC(=S)N(C)Cc1cccs1 the results were HCMV inh 30.7, FMDV antiviral -4.6%, Vaccinia Venus -10.2%, FBPA Giardia inh 0.7% and HCV inh -2.4%.
For O=C1c2ccccc2-c2nnc(-c3ccc(F)cc3)cc21 the results were HCMV inh 0.4, FMDV antiviral -21.5%, Vaccinia Venus -2.6%, FBPA Giardia inh -3.2%, Vaccinia mCherry -7.0% and HCV inh -9.6%.
Screening N#CC(c1ccc(Cl)nn1)c1ccc(Cl)cc1Cl (stereo not given) returned HCMV inh -26.5, FMDV antiviral 46.4%, Vaccinia Venus -14.2%, FBPA Giardia inh -7.7% and HCV inh 11.2µM*.
`CCCCN(CC)CCCNC(=O)c1cn(CC)c2ccc(S(=O)(=O)N3CCc4ccccc4C3)cc2c1=O` gave HCMV inh -60.0*!, FMDV antiviral 0.0%, Vaccinia Venus -20.0%, FBPA Giardia inh 2.4%, Vaccinia mCherry inconclusive and HCV inh inconclusive.
`CCCN1CNc2c(c(=O)[nH]c(=S)n2CCc2cccc(OC)c2)C1` gave Vaccinia Venus -12.9% and Vaccinia mCherry -10.9%.
For Cc1ccccc1C[C@H](C(=O)O)N1C(=O)c2ccc(C(=O)O)cc2C1=O the results were FBPA Giardia inh 4.7%.
CNC(=O)c1ccc(-c2sc3nc(N4CCOCC4)c4c(c3c2N)CCCC4)o1 was read as HCMV inh -11.0, FMDV antiviral inconclusive, FBPA Giardia inh inconclusive and HCV inh 11.2µM*.
COc1ccc(-c2csc(N(CCCN(C)C)C(=O)c3ccccc3C)n2)cc1 was read as HCMV inh -60.8*, FMDV antiviral 1.1%, Vaccinia Venus inconclusive, FBPA Giardia inh inconclusive, Vaccinia mCherry inconclusive and HCV inh inconclusive.
For COc1ccc(CN2CCN(c3ncnc4sc5c(c34)CC(C)CC5)CC2)cc1F (stereo not given) the results were HCMV inh 14.0, FMDV antiviral inconclusive, Vaccinia Venus 0.4% and Vaccinia mCherry inactive.
For Cc1ccc(-n2ccn(CC(=O)c3ccc(F)cc3)c(=O)c2=O)cc1C the results were HCMV inh -38.6, FMDV antiviral 40.4%, Vaccinia Venus -6.5% and Vaccinia mCherry -5.9%.
`O=C1COc2ccc3ccccc3c21` gave HCMV inh -22.8, FMDV antiviral 3.9%, Vaccinia Venus 0.7%, FBPA Giardia inh -3.2%, Vaccinia mCherry -2.9% and HCV inh 2.6%.
For COc1cccc(-c2nnc(NC(=O)c3ccc(S(=O)(=O)N4CC(C)OC(C)C4)cc3)o2)c1 (stereo not given) the results were HCMV inh -94.4*, FMDV antiviral -11.4%, Vaccinia Venus inconclusive, FBPA Giardia inh inconclusive, Vaccinia mCherry inconclusive and HCV inh inconclusive.
